Measurements as given in PubChem BioAssay (NCATS).
Inconclusive results are not listed. The source made the active and inactive calls. The call rests on the fitted dose curve; in most records, active means well fitted inhibition curve with a large enough effect; inconclusive means small, poorly fitted or top-dose-only effect; inactive means flat fitted curve, though single readings scatter.

How the values were obtained:
Experiment in all cases: qHTS profiling for inhibitors of Plasmodium falciparum proliferation (AID 504749); further: nearly all actives have a fitted effect of over 60% in size
Details in all cases: P. falciparum in erythrocytes, SYBR Green DNA, 72 h; series mostly up to 28.7 µM
[1] = system: CP286
Outline: (§1)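 Readout was DNA-dye fluorescence from lysed cultures, ex 485/em 535 nm. Parasitized red cells had grown 72 h with compound; data scaled between 0.29 uM artemisinin and DMSO wells and corrected using vehicle-only plates.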

[2] = system: CP291
Outline: as §1

[3] = system: CP297
Outline: as §1

[4] = system: CP305
Outline: as §1

[5] = system: CP315
Outline: as §1

[6] = system: CP325
Outline: as §1

[7] = system: CP329
Outline: as §1

[8] = system: CP335
Outline: as §1

[9] = system: DFO2036
Outline: as §1

[10] = system: DIV14
Outline: as §1

[11] = system: DIV17
Outline: as §1

[12] = system: DIV30
Outline: as §1

[13] = system: Dd2
Outline: as §1

[14] = system: ECU
Outline: as §1

[15] = system: FAB9
Outline: as §1

[16] = system: GB4
Outline: as §1

[17] = system: HB3
Outline: as §1

[18] = system: ICS
Outline: as §1

[19] = system: JCK
Outline: as §1

[20] = system: N140
Outline: as §1

Measured: Potency
Potency means the concentration at half of the fitted maximal effect.

Cc1cn([C@H]2C[C@H](N=[N+]=[N-])[C@@H](CO)O2)c(=O)[nH]c1=O
inactive: [1] | [2] | [3] | [4] | [5] | [6] | [7] | [8] | [9] | [10] | [11] | [12] | [13] | [14] | [15] | [16] | [17] | [18] | [19] | [20]

CCOC(=O)c1ncn2c1CN(C)C(=O)c1cc(F)ccc1-2
inactive: [1] | [2] | [3] | [4] | [5] | [6] | [7] | [8] | [9] | [10] | [11] | [12] | [13] | [14] | [15] | [16] | [17] | [18] | [19] | [20]

Clc1ccc2nsnc2c1NC1=NCCN1
inactive: [1] | [2] | [3] | [4] | [5] | [6] | [7] | [8] | [9] | [10] | [11] | [12] | [13] | [14] | [15] | [16] | [17] | [18] | [19] | [20]

NCCc1cnc[nH]1
inactive: [1] | [2] | [3] | [4] | [5] | [6] | [7] | [8] | [9] | [10] | [11] | [12] | [13] | [14] | [15] | [16] | [17] | [18] | [19] | [20]

Cc1cc(C(C)(C)C)cc(C)c1CC1=NCCN1
inactive: [1] | [2] | [3] | [4] | [5] | [6] | [7] | [8] | [9] | [12] | [13] | [14] | [15] | [17] | [18] | [19] | [20]

O=c1c(-c2ccc(O)cc2)coc2cc(O)cc(O)c12
inactive: [1] | [2] | [3] | [4] | [5] | [6] | [7] | [8] | [9] | [10] | [11] | [12] | [13] | [14] | [15] | [16] | [17] | [18] | [19] | [20]

Cn1c(=O)c2[nH]cnc2n(C)c1=O
inactive: [1] | [2] | [3] | [4] | [5] | [6] | [7] | [8] | [9] | [10] | [11] | [12] | [13] | [14] | [15] | [16] | [17] | [18] | [19] | [20]

CC[N+](CC)(CC)CCOc1cccc(OCC[N+](CC)(CC)CC)c1OCC[N+](CC)(CC)CC
inactive: [1] | [2] | [3] | [4] | [5] | [6] | [7] | [8] | [9] | [10] | [11] | [12] | [13] | [14] | [15] | [16] | [17] | [18] | [19] | [20]

CCOC(=O)C(C)(C)Oc1ccc(Cl)cc1
inactive: [1] | [2] | [3] | [4] | [5] | [6] | [7] | [8] | [9] | [10] | [11] | [12] | [13] | [14] | [15] | [16] | [17] | [18] | [19] | [20]

CC(C)NCC(O)c1ccc(O)c(O)c1 (stereo not given)
inactive: [1] | [2] | [3] | [4] | [5] | [6] | [7] | [8] | [9] | [11] | [12] | [13] | [14] | [15] | [17] | [18] | [19] | [20]

CS(=O)(=O)Nc1ccc([N+](=O)[O-])cc1Oc1ccccc1
inactive: [1] | [2] | [3] | [4] | [5] | [6] | [7] | [8] | [9] | [10] | [11] | [12] | [13] | [14] | [15] | [16] | [17] | [18] | [19] | [20]

COC(=O)Nc1nc2ccc(C(=O)c3cccs3)cc2[nH]1
inactive: [1] | [2] | [3] | [4] | [5] | [6] | [7] | [8] | [9] | [12] | [13] | [14] | [15] | [16] | [17] | [18] | [19] | [20]

Cn1cnc2c1c(=O)[nH]c(=O)n2C
inactive: [1] | [2] | [3] | [4] | [5] | [6] | [7] | [8] | [9] | [10] | [11] | [12] | [13] | [14] | [15] | [16] | [17] | [18] | [19] | [20]

Cc1cn([C@H]2C=C[C@@H](CO)O2)c(=O)[nH]c1=O
inactive: [1] | [2] | [3] | [4] | [5] | [6] | [7] | [8] | [9] | [10] | [11] | [12] | [13] | [14] | [15] | [16] | [17] | [18] | [19] | [20]

Cc1ccc(-c2cc(C(F)(F)F)nn2-c2ccc(S(N)(=O)=O)cc2)cc1
inactive: [13] | [15] | [17] | [19]
active: [1] 8.91 µM | [14] 10 µM | [16] 13.5 µM

CN(C)C(=N)N=C(N)N
inactive: [1] | [4] | [6] | [7] | [8] | [9] | [13] | [14] | [15] | [17] | [18] | [19] | [20]

O=C1c2c(O)ccc(O)c2C(=O)c2c(NCCNCCO)ccc(NCCNCCO)c21
active: [1] 1.12 µM | [2] 6.42 µM | [3] 6.42 µM | [4] 5.1 µM | [5] 6.42 µM | [8] 2.87 µM | [9] 2.51 µM | [10] 4.55 µM | [11] 2.56 µM | [12] 5.1 µM | [13] 1.58 µM | [16] 2.87 µM | [17] 3.16 µM | [18] 1.58 µM | [20] 2.24 µM

Nc1nc2c(ncn2COC(CO)CO)c(=O)[nH]1
inactive: [1] | [2] | [4] | [5] | [6] | [7] | [8] | [9] | [10] | [11] | [12] | [13] | [14] | [15] | [16] | [17] | [18] | [19] | [20]

OCCN1CCN(CCCN2c3ccccc3Sc3ccc(C(F)(F)F)cc32)CC1
active: [1] 2.51 µM | [2] 8.49 µM | [4] 9.53 µM | [5] 12 µM | [6] 6.75 µM | [7] 13.5 µM | [8] 4.26 µM | [9] 7.08 µM | [10] 6.75 µM | [11] 6.01 µM | [12] 8.49 µM | [13] 11.2 µM | [14] 6.31 µM | [16] 6.01 µM | [17] 11.2 µM | [18] 1.58 µM | [20] 7.08 µM

NCCS(=O)(=O)O
inactive: [1] | [3] | [4] | [6] | [7] | [8] | [9] | [10] | [11] | [12] | [13] | [14] | [15] | [16] | [17] | [18] | [19] | [20]

CC[C@@]1(O)C(=O)OCc2c1cc1n(c2=O)Cc2cc3c(CN(C)C)c(O)ccc3nc2-1
active: [1] 5.62 µM | [2] 4.78 µM | [3] 7.57 µM | [7] 6.75 µM | [8] 4.78 µM | [9] 5.62 µM | [13] 10 µM | [14] 3.98 µM | [16] 5.36 µM | [18] 7.94 µM
inactive: [15]

O=C(c1ccc(F)cc1)C1CCN(CCn2c(=O)[nH]c3ccccc3c2=O)CC1
inactive: [3] | [5] | [6] | [7] | [8] | [9] | [12] | [14] | [15] | [16] | [17] | [18] | [19] | [20]

O=c1[nH]cc(F)c(=O)[nH]1
inactive: [9] | [15] | [19]
active: [16] 12 µM

Nc1c2c(nc3ccccc13)CCCC2
inactive: [5] | [12] | [13] | [14] | [15] | [19]
active: [11] 6.75 µM

CC(COc1ccccc1)N(CCCl)Cc1ccccc1 (stereo not given)
inactive: [4] | [5] | [6] | [9] | [15] | [17] | [19]
active: [11] 6.01 µM | [18] 11.2 µM

CN(Cc1cnc2nc(N)nc(N)c2n1)c1ccc(C(=O)N[C@@H](CCC(=O)O)C(=O)O)cc1
inactive: [2] | [3] | [4] | [5] | [6] | [7] | [12] | [20]
active: [1] 0.158 µM | [14] 0.112 µM | [15] 0.0316 µM | [17] 0.141 µM | [18] 0.112 µM

COc1ccc(CCN(C)CCCC(C#N)(c2ccc(OC)c(OC)c2)C(C)C)cc1OC (stereo not given)
inactive: [1] | [3] | [6] | [9] | [10] | [14] | [15] | [16] | [17] | [19] | [20]

CN(C)CCC=C1c2ccccc2C=Cc2ccccc21
active: [10] 2.39 µM | [11] 3.79 µM | [18] 8.91 µM
inactive: [5] | [6] | [7] | [9] | [14] | [15] | [17] | [20]

COc1ccc2[nH]cc(CCNC(C)=O)c2c1
inactive: [1] | [2] | [3] | [4] | [6] | [7] | [8] | [9] | [10] | [11] | [12] | [13] | [14] | [15] | [16] | [17] | [18] | [19] | [20]

O=C1N(c2ccccc2)c2ccccc2C1(Cc1ccncc1)Cc1ccncc1
inactive: [1] | [2] | [4] | [5] | [6] | [7] | [8] | [9] | [10] | [11] | [12] | [13] | [14] | [15] | [16] | [17] | [19] | [20]

COc1ccccc1OCCNCC(O)COc1cccc2[nH]c3ccccc3c12 (stereo not given)
inactive: [3] | [4] | [5] | [6] | [7] | [15] | [17]
active: [1] 10 µM | [9] 14.1 µM | [10] 13.5 µM | [14] 10 µM | [18] 7.08 µM | [20] 12.6 µM

CC#C[C@]1(O)CC[C@H]2[C@@H]3CCC4=CC(=O)CCC4=C3[C@@H](c3ccc(N(C)C)cc3)C[C@@]21C
active: [2] 16.9 µM | [3] 12 µM | [4] 12 µM | [8] 13.5 µM | [10] 12 µM | [11] 8.49 µM | [12] 15.1 µM | [13] 12.6 µM | [14] 8.91 µM | [16] 15.1 µM | [17] 12.6 µM | [18] 4.47 µM | [20] 8.91 µM
